Results taken from PubChem BioAssay AID1159580 (chemical genetic matrix, 2015).
Out of some 5,500 compounds screened, about 2,000 (36%) were called active. Another 18% or so got no clear call; they are omitted. Cut-off read from the data, not from the text of the source: active = normalized growth mostly below about 0.91 (no sharp cut-off); inconclusive = no clear call, values can overlap the other calls; inactive = mostly above about 0.92. The list shows a part of the results.

Assay: chemical genetic growth profiling, strain panel (AID 1159580);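 note: tested at 20 µM; growth read once vehicle control cultures reached saturation at 30 °C; 1 = growth at the plate median or of vehicle wells; lower values mean less growth of the strain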
Details: S. cerevisiae deletion strains, growth OD
[1] = locus YAR019C, strain CDC15, active compounds read low
[2] = locus YBL105C, strain PKC1, active compounds read low
[3] = locus YBR135W, strain CKS1, active compounds read low
[4] = locus YBR136W, strain MEC1, active compounds read low
[5] = locus YBR160W, strain CDC28, active compounds read low
[6] = locus YDL017W, strain CDC7, active compounds read low
[7] = locus YDL028C, strain MPS1, active compounds read low
[8] = locus YDL101C, strain DUN1, active compounds read low
[9] = locus YDL108W, strain KIN28, active compounds read low
[10] = locus YDL132W, strain cdc53, active compounds read low
[11] = locus YDL214C, strain PRR2, active compounds read low
[12] = locus YDR052C, strain DBF4, active compounds read low
[13] = locus YDR054C, strain cdc34, active compounds read low
[14] = locus YDR226W, strain ADK1, active compounds read low
[15] = locus YDR477W, strain SNF1, active compounds read low
[16] = locus YER123W, strain YCK3, active compounds read low
[17] = locus YER133W, strain GLC7, active compounds read low
[18] = locus YFL009W, strain cdc4, active compounds read low
[19] = locus YFL029C, strain CAK1, active compounds read low
[20] = locus YFR003C, strain YPI1, active compounds read low
[21] = locus YFR019W, strain FAB1, active compounds read low
[22] = locus YFR028C, strain CDC14, active compounds read low
[23] = locus YGR040W, strain KSS1, active compounds read low
[24] = locus YGR052W, strain FMP48, active compounds read low
[25] = locus YGR092W, strain DBF2, active compounds read low
[26] = locus YHR030C, strain SLT2, active compounds read low
[27] = locus YHR079C, strain IRE1, active compounds read low
[28] = locus YHR082C, strain KSP1, active compounds read low
[29] = locus YHR205W, strain SCH9, active compounds read low
[30] = locus YIL147C, strain SLN1, active compounds read low
[31] = locus YJL095W, strain BCK1, active compounds read low
[32] = locus YJL128C, strain PBS2, active compounds read low
[33] = locus YJL157C, strain FAR1, active compounds read low
[34] = locus YJR016C, strain ILV3, active compounds read low
[35] = locus YJR066W, strain TOR1 (second series), active compounds read low
[36] = locus YJR066W, strain TOR1, active compounds read low
[37] = locus YKL048C, strain ELM1, active compounds read low
[38] = locus YKL067W, strain YNK1, active compounds read low
[39] = locus YKL101W, strain HSL1, active compounds read low
[40] = locus YKL193C, strain SDS22, active compounds read low
[41] = locus YKL203C, strain TOR2, active compounds read low
[42] = locus YLR113W, strain HOG1, active compounds read low
[43] = locus YLR133W, strain CKI1, active compounds read low
[44] = locus YLR403W, strain SFP1, active compounds read low
[45] = locus YML070W, strain DAK1, active compounds read low
[46] = locus YMR001C, strain CDC5, active compounds read low
[47] = locus YMR205C, strain PFK2 (second series), active compounds read low
[48] = locus YMR277W, strain FCP1, active compounds read low
[49] = locus YNL006W, strain LST8, active compounds read low
[50] = locus YNL020C, strain ARK1, active compounds read low
[51] = locus YNL161W, strain CBK1, active compounds read low
[52] = locus YNL183C, strain NPR1, active compounds read low
[53] = locus YNL207W, strain RIO2, active compounds read low
[54] = locus YNL222W, strain SSU72, active compounds read low
[55] = locus YNL307C, strain MCK1 (second series), active compounds read low
[56] = locus YOL078W, strain AVO1, active compounds read low
[57] = locus YOL136C, strain PFK27, active compounds read low
[58] = locus YOR061W, strain CKA2, active compounds read low
[59] = locus YOR119C, strain RIO1, active compounds read low
[60] = locus YOR231W, strain MKK1, active compounds read low
[61] = locus YOR329C, strain SCD5, active compounds read low
[62] = locus YPL031C, strain PHO85, active compounds read low
[63] = locus YPL153C, strain RAD53, active compounds read low
[64] = locus YPL204W, strain HRR25, active compounds read low
[65] = locus YPL209C, strain IPL1, active compounds read low
[66] = locus YPL256C, strain CLN2, active compounds read low
[67] = locus YPR025C, strain CCL1, active compounds read low
[68] = locus YPR106W, strain ISR1, active compounds read low
[69] = locus YPR111W, strain DBF20, active compounds read low
[70] = strain NNK1, active compounds read low
[71] = strain TSCII, active compounds read low

Measured: normalized growth

COC(=O)c1cccc(NS(=O)(=O)c2ccc(Cl)c(Cl)c2)c1
inactive: [1] 0.981 | [2] 0.969 | [3] 0.973 | [4] 0.973 | [5] 0.983 | [6] 0.978 | [7] 0.977 | [8] 0.979 | [9] 0.973 | [10] 0.981 | [11] 0.971 | [12] 0.972 | [13] 0.961 | [14] 0.986 | [15] 0.991 | [16] 0.973 | [17] 0.985 | [18] 0.97 | [19] 0.982 | [20] 0.974 | [21] 0.994 | [22] 0.973 | [23] 1 | [24] 1.01 | [25] 0.948 | [26] 0.852 | [27] 0.923 | [28] 1.08 | [29] 0.904 | [30] 0.975 | [31] 0.896 | [32] 0.902 | [33] 0.98 | [34] 0.981 | [35] 0.98 | [36] 1.06 | [37] 0.949 | [38] 0.972 | [39] 0.962 | [40] 0.974 | [41] 1.05 | [43] 0.978 | [44] 0.985 | [45] 0.963 | [46] 0.975 | [47] 0.977 | [48] 0.973 | [49] 0.978 | [50] 0.974 | [51] 0.982 | [52] 1.04 | [53] 0.974 | [54] 0.98 | [55] 0.973 | [56] 0.979 | [57] 0.959 | [58] 0.986 | [59] 1.05 | [60] 0.953 | [61] 0.977 | [62] 0.98 | [63] 0.963 | [64] 0.959 | [65] 0.981 | [66] 0.895 | [67] 0.977 | [68] 0.977 | [69] 0.972 | [70] 0.966 | [71] 0.98
active: [42] 0.861

O=S(=O)(Nc1c(F)cccc1F)c1ccc(Cl)c(Cl)c1
inactive: [1] 0.933 | [2] 0.946 | [3] 0.932 | [4] 0.943 | [5] 0.937 | [6] 0.945 | [7] 0.939 | [8] 0.949 | [9] 0.947 | [10] 0.961 | [11] 0.984 | [12] 0.956 | [13] 0.933 | [14] 0.943 | [15] 0.959 | [16] 0.962 | [17] 0.964 | [18] 0.931 | [19] 0.933 | [20] 0.946 | [21] 0.948 | [22] 0.933 | [23] 0.951 | [24] 1.05 | [25] 0.843 | [26] 0.956 | [27] 0.942 | [28] 1 | [29] 0.982 | [30] 0.933 | [31] 0.947 | [32] 0.874 | [33] 0.97 | [34] 0.931 | [35] 0.967 | [36] 1.03 | [37] 0.93 | [38] 0.962 | [39] 0.96 | [40] 0.937 | [41] 1.02 | [42] 0.926 | [43] 0.964 | [44] 0.966 | [45] 0.961 | [46] 0.937 | [47] 0.973 | [48] 0.936 | [49] 0.941 | [50] 0.955 | [51] 0.94 | [52] 0.947 | [53] 0.937 | [54] 0.937 | [55] 0.95 | [56] 0.938 | [57] 0.985 | [58] 0.969 | [59] 1.05 | [60] 0.935 | [61] 0.943 | [62] 0.964 | [63] 0.927 | [64] 0.95 | [65] 0.94 | [66] 0.914 | [67] 0.934 | [68] 0.957 | [69] 0.934 | [70] 0.953 | [71] 0.93

Cn1cc(Br)c(-c2cccc(NS(=O)(=O)c3ccc(Cl)cc3)c2)n1
inactive: [1] 0.987 | [2] 0.976 | [3] 0.998 | [4] 0.995 | [5] 0.979 | [6] 0.987 | [7] 0.992 | [8] 0.977 | [9] 0.999 | [10] 0.994 | [11] 1 | [12] 0.976 | [13] 0.988 | [14] 0.987 | [15] 0.992 | [16] 0.998 | [17] 1 | [18] 0.989 | [19] 0.993 | [20] 0.994 | [21] 1 | [22] 0.998 | [23] 0.995 | [24] 1.04 | [25] 0.984 | [26] 1.12 | [27] 1.11 | [28] 1.11 | [29] 0.987 | [30] 0.986 | [31] 0.988 | [32] 0.986 | [33] 0.998 | [34] 0.993 | [35] 1.01 | [36] 1.07 | [37] 0.999 | [38] 1.02 | [39] 1 | [40] 0.995 | [41] 1.06 | [42] 0.983 | [43] 1 | [44] 0.999 | [45] 1.01 | [46] 0.985 | [47] 1.01 | [48] 0.998 | [49] 0.999 | [50] 0.997 | [51] 0.981 | [52] 1.06 | [53] 0.987 | [54] 0.995 | [55] 0.98 | [56] 1 | [57] 1 | [58] 1 | [59] 1.06 | [60] 0.982 | [61] 0.986 | [62] 0.989 | [63] 0.994 | [64] 0.997 | [65] 0.992 | [66] 1.13 | [67] 0.981 | [68] 0.99 | [69] 0.985 | [70] 1 | [71] 0.993

N[C@@H](Cc1cnc[nH]1)C(=O)O
inactive: locus YAL013W, strain DEP1, active compounds read low 0.963 | locus YAL040C, strain CLN3, active compounds read low 0.939 | locus YCL061C, strain MRC1 (second series), active compounds read low 0.987 | locus YDR363W, strain ESC2, active compounds read low 0.979 | locus YER002W, strain NOP16, active compounds read low 0.991 | locus YMR307W, strain GAS1, active compounds read low 0.986 | locus YNL128W, strain TEP1, active compounds read low 0.978 | locus YNL153C, strain GIM3, active compounds read low 1.01 | locus YNL175C, strain NOP13, active compounds read low 0.989 | locus YNL197C, strain WHI3, active compounds read low 0.988 | locus YNL224C, strain SQS1, active compounds read low 0.996 | locus YOR083W, strain WHI5 (second series), active compounds read low 1.03
